Assay [1] in a line: ATG_M_06_XSP1: Attagene TRANS-FACTORIAL Multi-Species (XSP1) HepG2 Assay for M06 Transcription Factor (Internal Marker) (AID 2283790). A digest of the protocol: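 This background-control readout tracks M06 reporter mRNA, measured by RT-PCR and capillary electrophoresis. HepG2 cells transiently carrying the GAL4-UAS reporter panel were dosed for 24 h with 3 nM 6-alpha-fluorotestosterone added for partial AR stimulation; increases were scored relative to DMSO.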

Assay [2] is described as follows: ATG_M_61_XSP1: Attagene TRANS-FACTORIAL Multi-Species (XSP1) HepG2 Assay for M61 Transcription Factor (Internal Marker) (AID 2283797). A digest of the protocol: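 Background-control readout: reporter transcripts measured by RT-PCR and capillary electrophoresis 24 h after dosing transiently transfected HepG2 multi-reporter cells, with 3 nM 6-alpha-fluorotestosterone present. Fitted in the positive direction relative to DMSO.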

Assay [3] concerns the target Peroxisome proliferator-activated receptor gamma (Homo sapiens) (UniProt P37231). The assay can be described thus: ATG_hPPARg_XSP1: Attagene TRANS-FACTORIAL Multi-Species (XSP1) HepG2 Assay for human Peroxisome Proliferator-activated Receptor gamma (PPARg) (AID 2283800). The procedure, abridged: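 Reporter mRNA induction, measured by RT-PCR with capillary electrophoresis 24 h after dosing, scored as gain over DMSO. Transfected HepG2 cells express exogenous NR-Gal4 chimeras driving GAL4-UAS reporters; medium includes 3 nM 6-alpha-fluorotestosterone.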

Assay [4] concerns zebrafish Peroxisome Proliferator-activated Receptor gamma (PPARg), gene 557037. In words: ATG_zfPPARg_XSP1: Attagene TRANS-FACTORIAL Multi-Species (XSP1) HepG2 Assay for zebrafish Peroxisome Proliferator-activated Receptor gamma (PPARg) (AID 2283801). The procedure, abridged:
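Trans-activation readout of chimeric zebrafish PPARg–GAL4 in transiently transfected human HepG2 cells, 24 h chemical exposure (medium includes 3 nM 6-alpha-fluorotestosterone). Reporter transcripts measured by RT-PCR and capillary electrophoresis, fitted as gain over DMSO.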

In assay [5] the target is mouse Peroxisome Proliferator-activated Receptor gamma (PPARg), Pparg (gene 19016) (UniProt P37238). In words: ATG_mPPARg_XSP1: Attagene TRANS-FACTORIAL Multi-Species (XSP1) HepG2 Assay for mouse Peroxisome Proliferator-activated Receptor gamma (PPARg) (AID 2283802). The procedure, abridged:
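Readout is reporter mRNA induction, measured by RT-PCR with 6-FAM labelling, HpaI digestion and capillary electrophoresis, 24 h post-dose relative to DMSO. Transient multi-reporter transfection of human HepG2 with mouse PPARg–GAL4 fusion; 3 nM 6-alpha-fluorotestosterone included.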

Assay [6] addresses Nuclear receptor subfamily 1 group I member 2 (Mus musculus) (UniProt O54915). In words: ATG_mPXR_XSP1: Attagene TRANS-FACTORIAL Multi-Species (XSP1) HepG2 Assay for mouse Pregnane X Receptor (PXR) (AID 2283803). A digest of the protocol: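 Transiently transfected HepG2 cells expressing a receptor-Gal4 chimera drive a GAL4-UAS reporter; 3 nM 6-alpha-fluorotestosterone included. Reporter mRNA read 24 h post-dose by RT-PCR and capillary electrophoresis; gain of signal relative to DMSO.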

In assay [7] the target is frog Thyroid hormone Receptor alpha (TRa), thra-a (gene 397942) (UniProt P15204). The assay can be described thus: ATG_frTRa_XSP1: Attagene TRANS-FACTORIAL Multi-Species (XSP1) HepG2 Assay for frog Thyroid hormone Receptor alpha (TRa) (AID 2283804). A digest of the protocol:
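Reporter transcript induction, measured by RT-PCR with 6-FAM labelling and capillary electrophoresis, 24 hr after dosing transiently transfected HepG2 cells expressing a frog TRa-GAL4 fusion; medium contained 3 nM 6-alpha-fluorotestosterone; increase over DMSO scored.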

Assay [8] concerns the target human Thyroid hormone Receptor alpha (TRa), THRA (gene 7067) (UniProt P10827). The assay can be described thus: ATG_hTRa_XSP1: Attagene TRANS-FACTORIAL Multi-Species (XSP1) HepG2 Assay for human Thyroid hormone Receptor alpha (TRa) (AID 2283805). A digest of the protocol: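 Reporter transcripts from the human TRa-Gal4 TRANS unit quantified by RT-PCR, fluorescent labeling and capillary electrophoresis after 24 hours of chemical exposure in transfected HepG2 cells; medium contains 3 nM 6-alpha-fluorotestosterone. Positive direction fit against DMSO.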

The target in assay [9] is zebrafish Thyroid Hormone Receptor alpha (TRa), thraa (gene 30670) (UniProt Q98867). In words: ATG_zfTRa_XSP1: Attagene TRANS-FACTORIAL Multi-Species (XSP1) HepG2 Assay for zebrafish Thyroid Hormone Receptor alpha (TRa) (AID 2283807). The procedure, abridged:
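Reporter transcripts driven by a chimeric zebrafish TRa–Gal4 protein were measured by RT-PCR with fluorescent labelling and capillary electrophoresis. These came from transiently transfected HepG2 cells after 24 h chemical exposure, with 3 nM 6-alpha-fluorotestosterone added; baseline was DMSO.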

The target in assay [10] is human Thyroid hormone Receptor beta (TRb), THRB (gene 7068) (UniProt P10828). In words: ATG_hTRb_XSP1: Attagene TRANS-FACTORIAL Multi-Species (XSP1) HepG2 Assay for human Thyroid hormone Receptor beta (TRb) (AID 2283808). A digest of the protocol: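 Readout is reporter mRNA induction measured by RT-PCR, fluorescent labelling and capillary electrophoresis, fitted upward relative to DMSO. Transiently transfected human HepG2 cells expressing NR-Gal4 chimeras were dosed for 24 h, medium containing 3 nM 6-alpha-fluorotestosterone.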
human Thyroid hormone Receptor beta (TRb), THRB (gene 7068), sequence (P10828 whole entry, looked up, the tested form may be a part): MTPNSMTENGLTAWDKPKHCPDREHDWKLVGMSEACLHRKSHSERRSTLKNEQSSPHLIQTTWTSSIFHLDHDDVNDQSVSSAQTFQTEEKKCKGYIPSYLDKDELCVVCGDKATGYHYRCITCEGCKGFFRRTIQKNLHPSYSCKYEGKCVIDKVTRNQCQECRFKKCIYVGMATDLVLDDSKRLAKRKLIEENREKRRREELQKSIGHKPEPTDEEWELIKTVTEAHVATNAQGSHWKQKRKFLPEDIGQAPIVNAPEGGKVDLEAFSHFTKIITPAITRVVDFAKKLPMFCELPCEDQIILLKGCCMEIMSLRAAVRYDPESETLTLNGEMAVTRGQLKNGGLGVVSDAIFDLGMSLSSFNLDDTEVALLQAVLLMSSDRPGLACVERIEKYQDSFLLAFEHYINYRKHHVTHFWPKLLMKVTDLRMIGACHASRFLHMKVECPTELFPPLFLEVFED

The target in assay [11] is zebrafish Thyroid Hormone Receptor beta (TRb), thrb (gene 30607) (UniProt Q9PVE4). The assay can be described thus: ATG_zfTRb_XSP1: Attagene TRANS-FACTORIAL Multi-Species (XSP1) HepG2 Assay for zebrafish Thyroid Hormone Receptor beta (TRb) (AID 2283809). A digest of the protocol: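 HepG2 cells transiently transfected with multiplexed GAL4-UAS reporter units expressing chimeric zebrafish TRb–Gal4. Dosed 24 h with 3 nM 6-alpha-fluorotestosterone present; reporter mRNA measured by RT-PCR, HpaI digestion and capillary electrophoresis; gain of signal versus DMSO.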
zebrafish Thyroid Hormone Receptor beta (TRb), thrb (gene 30607), sequence (Q9PVE4 whole entry, looked up, the tested form may be a part): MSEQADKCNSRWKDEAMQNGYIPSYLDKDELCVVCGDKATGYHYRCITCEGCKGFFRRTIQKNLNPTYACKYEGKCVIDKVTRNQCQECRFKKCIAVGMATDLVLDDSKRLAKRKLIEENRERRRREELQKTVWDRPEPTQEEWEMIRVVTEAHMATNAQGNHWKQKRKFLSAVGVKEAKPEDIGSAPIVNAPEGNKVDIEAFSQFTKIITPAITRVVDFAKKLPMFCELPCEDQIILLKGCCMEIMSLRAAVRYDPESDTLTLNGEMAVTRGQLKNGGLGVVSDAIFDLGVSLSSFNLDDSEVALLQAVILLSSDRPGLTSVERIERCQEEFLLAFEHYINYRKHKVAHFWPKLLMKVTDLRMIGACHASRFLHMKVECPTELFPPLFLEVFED

Assay [12] can be described thus: ATG_M_06_XSP2: Attagene TRANS-FACTORIAL Multi-Species (XSP2) HepG2 Assay for M06 Transcription Factor (Internal Marker) (AID 2283811).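 Further: hits are increases in signal above the DMSO baseline.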 A digest of the protocol: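 Internal-marker reporter transcript, quantified by RT-PCR, 6-FAM labelling, HpaI digestion and capillary electrophoresis, 24 hours after dosing transfected HepG2 cells with 3 nM 6-alpha-fluorotestosterone and 1.5 nM norgestrel present; DMSO baseline.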

Assay [13] concerns turtle Estrogen Receptor (ERa), gene 101933533. The assay can be described thus: ATG_trERa_XSP2: Attagene TRANS-FACTORIAL Multi-Species (XSP2) HepG2 Assay for turtle Estrogen Receptor (ERa) (AID 2283812).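 Further: actives raise reporter signal above DMSO so AC50 reflects agonist activity.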 The procedure, abridged:
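Readout is reporter mRNA quantified by RT-PCR with capillary electrophoresis after 24 h compound exposure, increase relative to DMSO. Uses transiently transfected human HepG2 liver cells carrying a chimeric turtle ERa-Gal4 receptor driving GAL4-UAS reporters.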

The target of assay [14] is Estrogen receptor beta (Homo sapiens) (UniProt Q92731). In words: ATG_hERb_XSP2: Attagene TRANS-FACTORIAL Multi-Species (XSP2) HepG2 Assay for human Estrogen Receptor (ERb) (AID 2283813).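 Further: actives raise reporter mRNA above DMSO so AC50 reflects agonist induction.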 The procedure, abridged: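 Transient TRANS reporter system in HepG2: after 24 h of chemical, RNA is reverse-transcribed, reporter cDNA amplified, FAM-labelled and sized by capillary electrophoresis. Induction of the human ERb-Gal4 reporter is measured relative to DMSO.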
Estrogen receptor beta (Homo sapiens), sequence (Q92731 whole entry, looked up, the tested form may be a part): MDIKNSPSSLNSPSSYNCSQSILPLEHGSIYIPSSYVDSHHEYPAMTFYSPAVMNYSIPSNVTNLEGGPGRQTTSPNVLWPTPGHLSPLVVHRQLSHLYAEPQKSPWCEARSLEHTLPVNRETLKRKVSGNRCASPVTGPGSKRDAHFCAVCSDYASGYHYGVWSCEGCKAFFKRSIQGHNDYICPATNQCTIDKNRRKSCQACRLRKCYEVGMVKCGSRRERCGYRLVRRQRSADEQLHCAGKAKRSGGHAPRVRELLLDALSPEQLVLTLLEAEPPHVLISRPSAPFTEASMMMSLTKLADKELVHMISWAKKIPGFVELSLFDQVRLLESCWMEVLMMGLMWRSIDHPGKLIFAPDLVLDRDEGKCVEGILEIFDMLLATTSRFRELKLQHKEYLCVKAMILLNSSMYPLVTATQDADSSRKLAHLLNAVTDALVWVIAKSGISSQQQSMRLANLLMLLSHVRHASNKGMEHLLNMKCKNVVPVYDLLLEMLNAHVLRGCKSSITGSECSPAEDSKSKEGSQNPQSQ

For assay [15], the target named is GAL4 Transcription Factor (Internal Marker), GAL4 (gene 855828) (UniProt P04386). In words: ATG_GAL4_XSP2: Attagene TRANS-FACTORIAL Multi-Species (XSP2) HepG2 Assay for GAL4 Transcription Factor (Internal Marker) (AID 2283814).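 Further: GAL4 reporter mRNA background control in MRTU transfected cells not a receptor target.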 A digest of the protocol: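 Background-control readout: gain-of-signal fitted against DMSO. After 24 h exposure of transfected HepG2 (MRTU, GAL4-UAS reporters; 3 nM 6-alpha-fluorotestosterone, 1.5 nM norgestrel present), transcripts quantified by RT-PCR and capillary electrophoresis fluorescence.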
GAL4 Transcription Factor (Internal Marker), GAL4 (gene 855828), sequence (P04386 whole entry, looked up, the tested form may be a part): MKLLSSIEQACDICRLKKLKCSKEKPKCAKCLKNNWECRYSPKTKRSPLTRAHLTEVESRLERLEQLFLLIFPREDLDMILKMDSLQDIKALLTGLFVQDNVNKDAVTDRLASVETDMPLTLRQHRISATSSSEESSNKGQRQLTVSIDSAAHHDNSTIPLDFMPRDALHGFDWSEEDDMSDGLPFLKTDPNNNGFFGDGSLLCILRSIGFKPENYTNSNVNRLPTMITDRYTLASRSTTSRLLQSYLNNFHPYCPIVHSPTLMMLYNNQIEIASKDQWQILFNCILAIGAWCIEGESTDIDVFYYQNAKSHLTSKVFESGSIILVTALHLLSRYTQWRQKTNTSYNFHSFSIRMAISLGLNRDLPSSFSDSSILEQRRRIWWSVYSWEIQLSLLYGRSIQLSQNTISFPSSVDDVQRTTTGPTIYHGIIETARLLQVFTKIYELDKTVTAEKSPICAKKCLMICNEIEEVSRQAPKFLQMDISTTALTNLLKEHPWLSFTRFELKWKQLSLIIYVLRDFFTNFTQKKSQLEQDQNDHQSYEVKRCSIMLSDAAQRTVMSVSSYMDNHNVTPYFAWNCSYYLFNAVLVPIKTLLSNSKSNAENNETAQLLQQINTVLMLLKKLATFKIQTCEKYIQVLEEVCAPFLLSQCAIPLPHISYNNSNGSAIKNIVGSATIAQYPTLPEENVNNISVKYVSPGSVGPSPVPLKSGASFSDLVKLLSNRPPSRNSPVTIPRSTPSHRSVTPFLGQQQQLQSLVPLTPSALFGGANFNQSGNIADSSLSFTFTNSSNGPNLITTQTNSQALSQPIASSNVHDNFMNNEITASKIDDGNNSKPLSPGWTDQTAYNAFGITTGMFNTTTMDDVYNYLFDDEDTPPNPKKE

Assay [16] relates to turtle Androgen Receptor (AR), gene 101947425. In words: ATG_trAR_XSP2: Attagene TRANS-FACTORIAL Multi-Species (XSP2) HepG2 Assay for turtle Androgen Receptor (AR) (AID 2283815). The procedure, abridged:
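Reporter transcripts were quantified via RT-PCR and capillary electrophoresis and fitted upward against DMSO. Transiently transfected human HepG2 cells carrying NR-Gal4 chimeras were exposed 24 h, with 3 nM 6-alpha-fluorotestosterone plus 1.5 nM norgestrel added.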

For assay [17], the system named is turtle Thyroid Hormone Receptor, alpha (TRa), gene 101949057. The assay can be described thus: ATG_trTRa_XSP1: Attagene TRANS-FACTORIAL Multi-Species (XSP1) HepG2 Assay for turtle Thyroid Hormone Receptor, alpha (TRa) (AID 2283806). A digest of the protocol: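 After 24 h chemical exposure, reporter transcripts were measured by RT-PCR with fluorescent primer extension, HpaI digestion and capillary electrophoresis. Cells were transiently transfected HepG2 expressing exogenous NR-Gal4 chimeras; medium contained 3 nM 6-alpha-fluorotestosterone; fitted upward relative to DMSO.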

Assay [18] can be described thus: ATG_M_19_XSP1: Attagene TRANS-FACTORIAL Multi-Species (XSP1) HepG2 Assay for M19 Transcription Factor (Internal Marker) (AID 2283798). A digest of the protocol: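 Readout is reporter mRNA induction quantified via RT-PCR, 6-FAM labeling, HpaI digestion and capillary electrophoresis, fitted in the positive direction versus DMSO baseline. Transfected HepG2 cells exposed 24 h, medium including 3 nM 6-alpha-fluorotestosterone.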

A short description of assay [19]: ATG_M_32_XSP1: Attagene TRANS-FACTORIAL Multi-Species (XSP1) HepG2 Assay for M32 Transcription Factor (Internal Marker) (AID 2283799). The procedure, abridged:
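Reporter transcripts from the M32 internal-control unit measured by RT-PCR, FAM labelling, HpaI digestion and capillary electrophoresis after 24 h compound exposure of transfected HepG2, 3 nM 6-alpha-fluorotestosterone included; DMSO baseline, positive-direction fit.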

Assay [20] can be described thus: ATG_XTT_Cytotoxicity_XSP1: Cytotoxicity Assessment in the Attagene TRANS-FACTORIAL Multi-Species (XSP1) HepG2 Assay (AID 2283810). The procedure, abridged:
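XTT viability readout taken at 24 hours post-dosing in HepG2 liver cells co-treated with 3 nM 6-alpha-fluorotestosterone. Signal loss relative to DMSO controls reflects cytotoxicity.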

The text below walks through data of PubChem BioAssay (EPA / NIEHS).

Where “and” joins values, the source holds several entries; their conditions need not be identical. Identical values can stand only once. Results filed as inconclusive are left out. A structure can be active in one record and inactive in another. Calls of active or inactive are those of the source. How the source made its calls: active means hit-call score of the fitted dose curve at least 0.9, where 1 is the maximum; inconclusive means response in the unintended direction; inactive means score below 0.9.

mouse Peroxisome Proliferator-activated Receptor gamma (PPARg), Pparg (gene 19016), sequence (P37238 whole entry, looked up, the tested form may be a part): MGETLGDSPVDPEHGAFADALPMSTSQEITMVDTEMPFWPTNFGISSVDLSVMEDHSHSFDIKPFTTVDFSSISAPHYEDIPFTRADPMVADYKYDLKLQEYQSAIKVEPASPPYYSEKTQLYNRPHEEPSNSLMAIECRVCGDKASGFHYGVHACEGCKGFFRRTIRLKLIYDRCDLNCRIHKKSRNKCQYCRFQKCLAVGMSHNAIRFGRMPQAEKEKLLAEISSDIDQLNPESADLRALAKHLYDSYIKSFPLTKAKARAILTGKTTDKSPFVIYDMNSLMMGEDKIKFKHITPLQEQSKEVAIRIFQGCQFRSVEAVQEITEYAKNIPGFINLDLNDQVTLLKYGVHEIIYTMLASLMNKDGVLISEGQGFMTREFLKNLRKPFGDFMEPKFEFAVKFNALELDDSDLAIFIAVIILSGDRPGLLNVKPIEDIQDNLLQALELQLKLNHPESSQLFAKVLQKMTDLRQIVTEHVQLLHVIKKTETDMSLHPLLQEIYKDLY
Nuclear receptor subfamily 1 group I member 2 (Mus musculus), sequence (O54915 whole entry, looked up, the tested form may be a part): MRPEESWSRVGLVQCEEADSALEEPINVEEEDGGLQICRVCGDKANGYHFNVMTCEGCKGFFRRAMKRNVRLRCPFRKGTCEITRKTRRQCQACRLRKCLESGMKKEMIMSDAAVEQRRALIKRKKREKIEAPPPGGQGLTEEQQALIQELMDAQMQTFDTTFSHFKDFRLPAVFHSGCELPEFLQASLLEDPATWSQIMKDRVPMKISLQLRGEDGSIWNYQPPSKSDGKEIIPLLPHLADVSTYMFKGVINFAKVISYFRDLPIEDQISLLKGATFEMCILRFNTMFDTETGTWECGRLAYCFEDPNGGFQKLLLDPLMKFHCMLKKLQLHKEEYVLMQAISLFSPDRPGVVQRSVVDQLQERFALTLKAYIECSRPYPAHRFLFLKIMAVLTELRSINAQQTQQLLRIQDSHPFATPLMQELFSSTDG
zebrafish Thyroid Hormone Receptor alpha (TRa), thraa (gene 30670), sequence (Q98867 whole entry, looked up, the tested form may be a part): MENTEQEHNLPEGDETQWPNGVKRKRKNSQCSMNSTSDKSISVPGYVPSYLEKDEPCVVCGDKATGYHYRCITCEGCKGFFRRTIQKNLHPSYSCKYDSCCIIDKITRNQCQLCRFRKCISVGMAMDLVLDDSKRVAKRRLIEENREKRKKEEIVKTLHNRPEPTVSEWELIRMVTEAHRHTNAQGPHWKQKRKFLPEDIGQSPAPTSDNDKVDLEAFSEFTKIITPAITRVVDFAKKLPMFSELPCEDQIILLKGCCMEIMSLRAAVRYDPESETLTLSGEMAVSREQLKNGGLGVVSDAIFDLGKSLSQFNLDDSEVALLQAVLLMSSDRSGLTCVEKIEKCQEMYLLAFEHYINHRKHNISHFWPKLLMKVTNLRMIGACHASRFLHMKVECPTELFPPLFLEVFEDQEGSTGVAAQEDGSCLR
Peroxisome proliferator-activated receptor gamma (Homo sapiens), sequence (P37231 whole entry, looked up, the tested form may be a part): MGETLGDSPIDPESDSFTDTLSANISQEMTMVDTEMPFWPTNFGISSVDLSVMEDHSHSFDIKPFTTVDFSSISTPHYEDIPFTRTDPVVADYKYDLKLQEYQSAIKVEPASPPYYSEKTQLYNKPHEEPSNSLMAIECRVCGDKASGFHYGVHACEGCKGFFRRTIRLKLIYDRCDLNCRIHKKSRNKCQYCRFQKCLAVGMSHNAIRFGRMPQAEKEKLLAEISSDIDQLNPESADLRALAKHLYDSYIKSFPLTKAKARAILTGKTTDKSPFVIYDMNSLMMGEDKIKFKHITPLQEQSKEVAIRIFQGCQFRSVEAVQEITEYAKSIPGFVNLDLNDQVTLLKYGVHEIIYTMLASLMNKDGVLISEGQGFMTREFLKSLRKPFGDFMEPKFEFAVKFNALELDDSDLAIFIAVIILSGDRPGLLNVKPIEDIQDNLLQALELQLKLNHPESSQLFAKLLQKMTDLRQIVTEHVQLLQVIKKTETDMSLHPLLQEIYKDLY
frog Thyroid hormone Receptor alpha (TRa), thra-a (gene 397942), sequence (P15204 whole entry, looked up, the tested form may be a part): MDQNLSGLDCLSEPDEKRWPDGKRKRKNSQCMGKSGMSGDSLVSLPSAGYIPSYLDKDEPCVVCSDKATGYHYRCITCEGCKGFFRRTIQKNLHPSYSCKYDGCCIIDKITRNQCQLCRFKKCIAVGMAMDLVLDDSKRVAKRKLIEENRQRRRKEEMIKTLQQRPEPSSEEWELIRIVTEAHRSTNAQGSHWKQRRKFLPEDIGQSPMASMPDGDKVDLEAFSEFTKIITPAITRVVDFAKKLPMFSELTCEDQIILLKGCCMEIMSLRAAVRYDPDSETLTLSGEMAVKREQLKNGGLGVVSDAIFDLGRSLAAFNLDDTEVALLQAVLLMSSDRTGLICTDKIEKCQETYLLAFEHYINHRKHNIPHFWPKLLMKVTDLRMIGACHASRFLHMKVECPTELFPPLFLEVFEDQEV

The AC50 is the midpoint of the concentration-response curve, whichever way the signal moves. Take `CC(=O)S[C@@H]1CC2=CC(=O)CC[C@]2(C)[C@H]2CC[C@@]3(C)[C@@H](CC[C@@]34CCC(=O)O4)[C@H]12`: the result in [1], in [2], in assay [3], in assay [4], in assay [5] and in [7] was inactive. Besides, the call in assay [8], in assay [9], in [10], in [11], in [12] and in assay [13] was inactive. Further, the result in assay [14] and in assay [15] was inactive. Also, the AC50 in assay [6] is 0.411 µM (active).
As to `CN(C)C(=O)Nc1ccc(Cl)c(Cl)c1`, the molecule was called inactive in [12]. Moreover, the half-maximal activity concentration (AC50) in assay [13] was 25.1 µM (active) and 18 µM (active).
Turning to `N[C@@H](Cc1cc(I)c(Oc2ccc(O)c(I)c2)c(I)c1)C(=O)O`, the molecule was called inactive in [12], in assay [15] and in assay [16]. Moreover, the concentration at half-maximal activity (AC50) in assay [13] was 359 nM (active) and 3.85 µM (active).
Regarding `CC(C)CCCCCCc1ccc(O)cc1`, the call in assay [1], in assay [2], in [3], in assay [4], in assay [6] and in [17] was inactive. The call in assay [11], in assay [12] and in assay [14] was inactive. The figures for the AC50 in assay [5] and in assay [13] were 15.9 µM (active) and 0.989 µM (active), respectively.
With `CCN(Cc1c(F)cccc1Cl)c1c([N+](=O)[O-])cc(C(F)(F)F)cc1[N+](=O)[O-]`, the half-maximal activity concentration (AC50) in [13] is 2.15 µM (active). In addition, the molecule was called inactive in [13], in assay [14] and in assay [16].
On to `CCCCC(CC)COC(=O)c1ccccc1C(=O)O` (centres undefined), for which the outcome in [1], in [2], in assay [18], in assay [19], in assay [17] and in [9] was inactive. The molecule was classed as inactive in [11], in assay [12] and in [14]. In addition, the AC50 in assay [4] is 64.2 µM (active); in assay [5], 13.2 µM (active); in assay [6], 3.95 µM (active); in assay [13] it was 27.1 µM (active).
In the case of `C=CCOC(Cn1ccnc1)c1ccc(Cl)cc1Cl` (centres undefined), the outcome in assay [1], in [2], in [19], in assay [4], in [7] and in [9] was inactive. Moreover, the molecule was called inactive in assay [10], in assay [20], in assay [12], in assay [13], in assay [14] and in assay [15]. The concentration at half-maximal activity (AC50) was 100 µM (active) in [3], 9.81 µM (active) in assay [5] and 0.948 µM (active) in assay [6].
